PubChem BioAssay (NCI)
This is part of a sample that, as a whole, favours compounds with a hit. Of some 83,000 tested, about 20% had one in any assay.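 Method: cells in 96-well plates; compound added at one concentration; 48 h incubation; percent growth measured; values under 10 scored active.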 A number with no mark means an inactive call. Activity calls are given as the source filed them.

These molecules were tested on HL-60(TB) leukemia (assay: NCI-60 one-dose screen, 48 h (100 = growth as untreated, 0 = no growth, -100 = all killed)). Conditions: 10 µM unless noted.
Molecule C(=C1c2ccccc2-c2ccccc21)c1ccccn1 has a growth of 52.3%.
Molecule CC(=O)Nc1nonc1-c1nc2ccccc2n1Cc1ccc(C(C)(C)C)cc1 has a growth of 56.8%.
With CCCCCCCCNC(=O)[C@@H](N)CSCOC(C)=O the growth was 83.6%.
With COc1ccc(-c2cnnn2-c2cc(OC)c3c(c2)OCO3)cc1 the growth was -32% (active).
CCOC(=O)c1cnc2cc(Cl)c(F)cc2c1Nc1cccc(NS(C)(=O)=O)c1 gave a growth of 105%.
With COc1ccc(-c2nn(-c3cccc(NC(=O)c4ccc(N5CCOCC5)c(C(F)(F)F)c4)c3)cc2-c2ccncc2)cc1Cl the growth was 38.1%.
In the case of CCC#CC[C@H](O)C/C=C1/C(=O)C=C[C@@H]1C/C=C\CCCC(=O)OC, the growth is reported as 2.22% (active).
Molecule COc1ccc(Cn2nc3c(c2-c2cc(OC)c(OC)c(OC)c2)-c2oncc2CC3)cc1 has a growth of 54.4%.
For COc1ccc(-c2nc3sccn3c2-c2ccnc(NCCNS(=O)(=O)c3ccc(C(F)(F)F)cc3)n2)cc1, the growth was 4.59% (active).
CC1(C)N=C(N)N=C(N)N1c1ccc(S(=O)(=O)Nc2nccs2)cc1 was tested, and the growth was 101%.
Work on O=C1CN2CCC1C/C2=C\c1ccnc2c(Cl)cccc12 (stereo not given) yielded a growth of 91.8%.
Work on N#Cc1ccc(/C=C/c2cn(-c3ccccc3)nc2-c2cccc([N+](=O)[O-])c2)cc1 yielded a growth of 82.4%.
With O=C(CC(C(=O)c1ccccc1)N1CCOCC1)c1ccccc1 (stereo not given) the growth was 55.4%.
Cc1nc2sc(C(=O)Nc3ccc(Br)cc3)c(N)c2cc1C(O)c1ccccc1 (stereo not given) was tested, and the growth was 22.4%.
In the case of CN1/C(=C/C=C/c2n(Cc3ccc4ccccc4c3)c(Cl)c(Cl)[n+]2Cc2ccc3ccccc3c2)Oc2ccccc21, the growth is reported as 98.9%.
Molecule O=C1C=C(Nc2cccc(Br)c2)c2ccccc2C1=O has a growth of 71.8%.
COc1ccc(-c2nn(-c3cccc(Cl)c3)cc2-c2c(C#N)c(=O)n3[nH]c(-c4ccc(C)cc4)nc3c2C#N)cc1 was tested, and the growth was 61.7%.
COc1ccc(/C=C2\Oc3cc(OCCCN4CCCC4)ccc3C2=O)cc1 was tested, and the growth was 94.7%.
Cn1c(=O)c2c(-c3ccccc3F)n(-c3ccc4c(c3)OCO4)cc2n(C)c1=O showed a growth of 90.2%.
Cc1ccc(S(=O)(=O)N2CCN(C(=O)CSc3nc4ccc(C)cc4[nH]3)CC2)cc1 was tested, and the growth was -1.47% (active).
CN1C(=O)C2(Nc3cc(Cl)ccc3S2)c2cc(Cl)ccc21 (stereo not given) showed a growth of 97.8%.
With CSc1nnc(-c2cc3c([nH]c4ccccc43)c(-c3cccc(O)c3)n2)n1-c1ccc(C)cc1 the growth was -16.1% (active).
With O=C(Nc1ccc(F)cc1)c1ccc(C(=O)Nc2ccc(F)cc2)cc1 the growth was 107%.
Molecule O=C(O)c1ccc(NC(=O)c2cccc(Nc3ccnc(C(F)(F)F)c3)c2)cc1 has a growth of 94.1%.
In the case of O=C(Cc1ccccc1)C(F)(F)F, the growth is reported as 95%.
In the case of COc1ccc(-c2cc(-c3cccnc3)nc3sc4c(=O)[nH]c(-c5ccc(Cl)cc5)nc4c23)cc1OC, the growth is reported as 90.3%.
Work on COc1ccc(C=C2c3ccccc3-c3ccccc32)cc1 yielded a growth of 23.6%.
With CCOc1nc(-c2ccccc2)cc2c(O)c(-c3nnco3)[nH]c(=O)c12 the growth was 34.6%.
For NC(CSC(c1ccccc1)(c1ccccc1)c1ccc(Cl)cc1)C(=O)O (stereo not given), the growth was -40.5% (active).
With O=c1c2cc(Cl)ccc2oc2ccc(OCCCCCN3CCCCC3)cc12 the growth was 38.5%.
Work on COc1ccc(/C=C/C(=O)c2ccc3cc(OC)c(OC)cc3c2)cc1OC yielded a growth of 44.7%.
Work on N=C(c1ccccc1)N(Cc1ccccc1)Cc1ccccc1 yielded a growth of 82.6%.
COc1cccc(Nc2ccnc3[nH]c4ccc([N+](=O)[O-])cc4c23)c1 was tested, and the growth was 35.4%.
Work on CSc1nc2c(c(=O)n1C)C1(C(=O)N(Cc3ccccc3)c3ccccc31)c1c(nc(SC)n(C)c1=O)N2 yielded a growth of 73.4%.
Molecule Nc1cc(Cl)cc2cccnc12 has a growth of 72.3%.
In the case of CC1(C)/C(=C\CO)C2CCC1C2 (stereo not given), the growth is reported as 94.1%.
In the case of N=S(=O)(NC(=O)c1ccc(Cl)cc1Cl)c1ccc(Br)s1 (stereo not given), the growth is reported as 96.8%.
With CS(=O)(=O)Nc1ccc(C(=O)NC(C(=O)NO)c2ccc(-c3cccc(F)c3)cc2)cc1 (stereo not given) the growth was 103%.
Cc1nc(Nc2cccnc2)sc1C(=O)/C=C/c1ccc(Cl)cc1 was tested, and the growth was -4.8% (active).
C[C@@]1(CCC#N)[C@H]2CC[C@@H]3[C@H]4[C@H](C(=O)/C=C/c5cccnc5)CC[C@]4(C#N)CC[C@@]3(C)[C@]2(C)CC[C@H]1C(=O)/C=C/c1cccnc1 gave a growth of 46%.
